In PubChem BioAssay (EPA / NIEHS):
Calls of active or inactive are those of the source. Rule for the calls: active = hit-call score of the fitted dose curve at least 0.9, where 1 is the maximum; inactive = score below 0.9.

Experiment: ATG_DR4_LXR_CIS: Attagene CIS-FACTORIAL HepG2 Assay for human Liver X Receptor (LXR), DR4 submotif (AID 2282929)
Conditions: HepG2 Attagene DR4 cis-reporter, mRNA transcription; actives raise or lower the signal
Procedure: ATG_CIS is a cell-based, multiplexed-readout assay that uses HepG2, a human liver cell line, with measurements taken at 24 hours after chemical dosing in a 24-well plate.ATG_DR4_LXR_CIS is one of 52 assay component(s) measured or calculated from the ATG_CIS assay. It is designed to make measurements of mRNA induction, a form of inducible reporter, as detected with fluorescence intensity signals by Reverse transcription polymerase chain reaction (RT-PCR) and Capillary electrophoresis technology.Data from the assay component ATG_DR4_LXR_CIS was analyzed into 1 assay endpoint. This assay endpoint, ATG_DR4_LXR_CIS, was analyzed with bidirectional fitting relative to DMSO as the negative control and baseline of activity. Using a type of inducible reporter, measures of mRNA for gain or loss-of-signal activity can be used to understand the reporter gene at the transcription factor-level as they relate to the gene NR1H2 and NR1H3. Furthermore, this assay endpoint can be referred to as a primary readout, because this assay has produced multiple assay endpoints where this one serves a reporter gene function. To generalize the intended target to other relatable targets, this assay endpoint is annotated to the nuclear receptor intended target family, where the subfamily is non-steroidal.
Human liver HepG2 cells are transiently transfected with multiple reporter transcription units (MRTUs) in 6-well plates using FuGene 6 reagent (Roche; 3 ml FuGene/1 mg DNA). The MRTU constructs are regulated by a cis-regulating element (promoter). […] A major difference between the CIS and TRANS system is that in CIS activities of endogenous TFs are measured, whereas the TRANS assay evaluates changes in activities of exogenous, chimeric NR-Gal4 proteins. […] At the end of 24 hour incubation, total RNA was isolated using TriZol reagent (Invitrogen). The isolated RNA is then reverse-transcribed using oligo(dT) primer and Mo-MLV reverse transcriptase (Invitrogen) with DNAse I (Ambion) treatment for 30 min. The one-tenth of the produced cDNA was amplified by PCR using Taq DNA polymerase (Invitrogen) and two reporter sequence-specific primers. The PCR products were fluorescently labeled by primer extension with 6-arboxyfluorescein (6-FAM) 5'-labeled reporter sequence-specific primer (2 min at 95 C, 20 s at 68 C and 10 min at 72 C) and these products were digested with 5U of HpaI (New England Biolabs) for 2h at 37 C. The fragments were purified using Qiaquick PCR columns (Qiagen), analyzed on an ABI 3130xL genetic analyzer (Applied Biosystems) with peak positions identified by using a set of X-rhodamine (ROX)-labeled MapMarker1000 molecular weight standards (BioVentures). The raw capillary electrophoresis data was processed using Attagraph software (Attagene).

SMILES | outcome | AC50
COC(=O)c1cccnc1 | inactive | 
O=CCc1ccccc1 | inactive | 
C=C(C#N)C(=O)OCC |  | 158 µM (active)
CCCCC(CC)COC(=O)c1ccc(O)cc1 (stereo not given) | inactive | 
COS(=O)(=O)O | inactive | 
CC=Cc1ccc(OC)c(OC)c1 | inactive | 
CCCCCCCCN1CCCC1=O | inactive | 
COC(C)(C)CC(C)=O | inactive | 
COc1ccccc1N=Nc1c(S(=O)(=O)O)cc2cc(S(=O)(=O)O)cc(NC(C)=O)c2c1O | inactive | 
CCCCCCCCCC(C)C=O (stereo not given) | inactive | 
OC[C@H]1O[C@@H]2O[C@H]3[C@H](O)[C@@H](O)[C@@H](O[C@H]4[C@H](O)[C@@H](O)[C@@H](O[C@H]5[C@H](O)[C@@H](O)[C@@H](O[C@H]6[C@H](O)[C@@H](O)[C@@H](O[C@H]7[C@H](O)[C@@H](O)[C@@H](O[C@H]8[C@H](O)[C@@H](O)[C@@H](O[C@H]9[C@H](O)[C@@H](O)[C@@H](O[C@H]1[C@H](O)[C@H]2O)O[C@@H]9CO)O[C@@H]8CO)O[C@@H]7CO)O[C@@H]6CO)O[C@@H]5CO)O[C@@H]4CO)O[C@@H]3CO | inactive | 
CCOc1ccccc1O | inactive | 
Cc1[nH]c(=O)c(C#N)cc1-c1ccncc1 |  | 26.6 µM (active)
Oc1c(Cl)cc(Cl)c(Cl)c1Cc1c(O)c(Cl)cc(Cl)c1Cl | inactive | 
C=Cc1ccc(C)cc1 | inactive | 
C=C1CC[C@H](O)C/C1=C/C=C1\CCC[C@]2(C)[C@@H]([C@H](C)/C=C/[C@H](C)C(C)C)CC[C@@H]12 | inactive | 
CCCCCCCCCC(=O)OC | inactive | 
CC(=O)O[C@@H]1C[C@@H]2CC[C@@]1(C)C2(C)C | inactive | 
Nc1c(S(=O)(=O)O)cc(Br)c2c1C(=O)c1ccccc1C2=O | inactive | 
C[N+](C)(C)CCCCCC[N+](C)(C)C | inactive | 

SMILES | outcome | AC50
COc1cc(C(C)C)ccc1C | inactive | 
CC(C)C[C@H](NC(=O)OCC1c2ccccc2-c2ccccc21)C(=O)O | inactive | 
Nc1ccc2cc(S(=O)(=O)O)cc(O)c2c1N=Nc1ccccc1C(F)(F)F | inactive | 
CC(C)(C)CC(C)(C)c1ccc(OCCOCC[N+](C)(C)Cc2ccccc2)cc1 |  | 8.35 µM (active)
CC(C=O)Cc1ccc(C(C)(C)C)cc1 (stereo not given) | inactive | 
C=CC(C)(O)CCC=C(C)C (stereo not given) | inactive | 
Cc1c(OCC(F)(F)F)ccnc1CS(=O)c1nc2ccccc2[nH]1 (stereo not given) |  | 134 µM (active)
O=[N+]([O-])c1cccc(Cl)c1 | inactive | 
Cc1ccc(S(=O)(=O)Oc2ccc(N=Nc3ccc(-c4ccc(N=Nc5c(O)ccc6cc(S(=O)(=O)O)cc(S(=O)(=O)O)c56)c(C)c4)cc3C)cc2)cc1 | inactive | 
CCCC(C)C(O)CC (stereo not given) | inactive | 
CCCCCCCCCCCCCCCC(=O)OC/C=C(C)/C=C/C=C(C)/C=C/C1=C(C)CCCC1(C)C | inactive | 
FC(F)(F)COCC(F)(F)F | inactive | 
ON=C1CCCCC1 | inactive | 
CCCCCCCCC=CCCCCCCCC1=NCCN1CCO |  | 40.6 µM (active)
COC(CC(C)CCCC(C)(C)O)OC (stereo not given) | inactive | 
Cc1ccc(N)c(S(=O)(=O)O)c1 | inactive | 
CCCCC(CC)(CO)CO | inactive | 
N#Cc1ccc(CC(=O)c2cccc(C(F)(F)F)c2)cc1 | inactive | 
Cc1cc(S(=O)(=O)O)ccc1N=Nc1c(O)ccc2ccccc12 | inactive | 
CCOC(=O)CC(C)O (stereo not given) | inactive | 
